{"source": "the supplement of paper PMC8728848", "binders": {"B1": {"name": "Cp ZmpB (Clostridium perfringens), Q0TR08 (protein)", "chain": "MNKRKIAAIILATMITNLSATTIDVLAQELNTKNNSKVEVSHDDESHQARVSKFDLYNSDKLDAYNQEFQVSRSNIKSINNNGGKYNSSTIDKAIDGNLETHWETGKPNDANFTNEVVVTFNEITNIDRIVYSARRDSARGKGFAKEFEIYASLKDEGDDFNLVSSGEYTESTRDLVEIKFNPTDFKRLKFKFKKADQNWASAAEFMFYKEDKLNEKFNGLFTDSSMNKVSEEFNTLEKLNAFENELKDHPIYDLYKEGLNNARAILTETSENPTKATLGQITYNLNDDYNNQYRMPYKNIKAIKNNGRHYAAQNIEKAIDNDVNTYWETGTLNSSSFNNEVEVEFNDLVTLDRIVYGSRQSDLKGFAEEVYIYASRTSKGDTYKLVATGAHEATKGLVEAKFEPTEFKRVKFKFKKSKQNSATLNELMFYKPDEVYSSIPKLFTDGTMSELSEEFNSLEKINAFKEKAKNHPLYNDFNETIELAESLISNPRKEDVLELEMRGDSISEAKKRKVWNFQDWQITGLSARAGDKITVYVDVAEGDPTPTLLYKQSLTQHGGATSFQLKPGKNEITIPEINYESNGIPKDVIQGGDLFFTNYKSDSQKRAPKVRIEGASKYPVFILGKSDENEVMKELEAYVEKIKAEPKTTPNIFAVSSNKSLEFVQATYALDWYKKNNKTPKYTAEQWDQYIADAMGFWGFDNSKDVNSDFNFRIMPMVKNLSGGAFMNAGNGVIGIRPGNQDAILAANKGWGVAHELGHNFDTGGRTIVEVTNNMMPLFFESKYKTKTRITDQNIWENNTYPKVGLDDYSNNELYNKADSTHLAQLAPLWQLYLYDNTFYGKFERQFRERDFGNKNREDIYKSWVVAASDAMELDLTEFFARHGIRVDDKVKEDLAKYPKPDKKIYYLNDLAMNYKGDGFTENAKVSVSTSGSNGNIKLSFSVDDENKDNILGYEIRRDGKYVGFTSNDSFVDTKSNLDEDGVYVVTPYDRKLNTLNPIEVNALQPTLSVNPVITLALGEEFNEEEYIVAKDIKGNSLSESVKVKSSNVNTSKVGEYEVLYSLEDSKGNEYTKTSKVNVVSRKEYMSDLTPKQSSNGWGTVRKDKSISGGVIGLTRDGDFVDYNKGLGLHSNAEYVYDLEGKDYDYFESYVGVDKAMSSRPASSVIFKVLVDGEEKFNSGVMRSTTPQKYVKVDVKNAKELKLIVNDAGDGDSSDHASFGDAKLATLSSKPIIKGENLAYSMDEKVDLMKGITATDIEDGNITSKVQIKSSDFVEGKSGIFTVVYSVTDSDGLTSECSRTIAVTDKETQLSDLNWKSATIGSGSVRKDRAVSGNQIRLLNEDNSVETFAKGIGTHSYSEIVYNSEGYDIFDTWVGIDRHVADKKVSSVKFKVYVDGELKAETDVMRIDTPKKRLVVDVRNSKEIKLVVDVADNGNNWDHADWADAKFRNLAEYDASELNKAIEEAKKLDLNNYTEESSEALKNAISKGEEALLSKDKETINSALEELNKEMNSLVKVDLNAVINIPDKYLLKSIQNQLNKTGDITLGDMYSLTTLTLSGVEDLTGLENAKNLETLNMDYNEVKDLRPLSKLKKLNTLNAQEQFIAAGELKPSNGKVIGDSKVYNREGKNVAKTIRVVDKNGNTILEQDAKDEFTINTKDLSSGLYGVHVLFEDEGFSGVMFYLFNV"}}, "assay_in_all_cases": "glycan array binding signal (z-score within array); higher = stronger binding", "conditions_in_all_cases": "glycan notation: IUPAC condensed, linker removed", "key": {"[1]": {"target": "GlcNAc(b1-3)[GlcNAc(b1-6)]GalNAc", "method_in_brief": "(§1)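 Arrays were curated from the Consortium for Functional Glycomics database, 3228 in total, and kept only where the protein sequence was available. Binding is expressed as a within-array Z-score. This score was averaged across arrays of the same protein sequence at different concentrations or buffers and across linkers, and negative values can be read as non-binding.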"}, "[2]": {"target": "Man(a1-3)[Man(a1-6)]Man(b1-4)GlcNAc(b1-4)GlcNAc", "method_in_brief": "as §1"}, "[3]": {"target": "Neu5Ac(a2-3)Gal(b1-3)GalNAc(b1-4)Gal(b1-4)Glc", "method_in_brief": "as §1"}, "[4]": {"target": "Neu5Ac(a2-3)Gal(b1-3)GalNAc(b1-4)[Neu5Ac(a2-3)]Gal(b1-4)Glc", "method_in_brief": "as §1"}, "[5]": {"target": "Neu5Ac(a2-3)Gal(b1-3)GalNAc6S", "method_in_brief": "as §1"}, "[6]": {"target": "Neu5Ac(a2-3)Gal(b1-3)GlcNAc(b1-2)[Neu5Ac(a2-3)Gal(b1-3)GlcNAc(b1-4)]Man(a1-6)[Neu5Ac(a2-3)Gal(b1-3)GlcNAc(b1-2)Man(a1-3)]Man(b1-4)GlcNAc(b1-4)GlcNAc", "method_in_brief": "as §1"}, "[7]": {"target": "Neu5Ac(a2-3)Gal(b1-4)GlcNAc(b1-2)Man", "method_in_brief": "as §1"}, "[8]": {"target": "Neu5Ac(a2-3)Gal(b1-4)GlcNAc(b1-3)GalNAc", "method_in_brief": "as §1"}, "[9]": {"target": "Neu5Ac(a2-3)Gal(b1-4)GlcNAc(b1-6)[Gal(b1-3)]GalNAc", "method_in_brief": "as §1"}, "[10]": {"target": "Neu5Ac(a2-3)Gal(b1-4)[Fuc(a1-3)]GlcNAc", "method_in_brief": "as §1"}, "[11]": {"target": "Neu5Ac(a2-6)Gal(b1-4)GlcNAc(b1-2)Man(a1-3)Man(b1-4)GlcNAc(b1-4)GlcNAc", "method_in_brief": "as §1"}, "[12]": {"target": "Neu5Ac(a2-6)Gal(b1-4)GlcNAc(b1-2)Man(a1-3)[GlcNAc(b1-4)][Neu5Ac(a2-6)Gal(b1-4)GlcNAc(b1-2)Man(a1-6)]Man(b1-4)GlcNAc(b1-4)GlcNAc", "method_in_brief": "as §1"}, "[13]": {"target": "Neu5Ac(a2-6)Gal(b1-4)GlcNAc(b1-2)Man(a1-3)[Man(a1-6)]Man(b1-4)GlcNAc(b1-4)GlcNAc", "method_in_brief": "as §1"}, "[14]": {"target": "Neu5Ac(a2-6)Gal(b1-4)GlcNAc(b1-3)Gal(b1-4)GlcNAc", "method_in_brief": "as §1"}, "[15]": {"target": "Neu5Ac9Ac(a2-3)Gal(b1-4)GlcNAc", "method_in_brief": "as §1"}, "[16]": {"target": "Neu5Gc(a2-3)Gal(b1-3)GlcNAc", "method_in_brief": "as §1"}, "[17]": {"target": "Neu5Gc(a2-3)Gal(b1-4)[Fuc(a1-3)]GlcNAc", "method_in_brief": "as §1"}}, "note": "The sample as a whole holds a higher share of the strongest signals than the screen did.", "data": [{"binder": "B1", "values": [{"measurement": "glycan array binding signal (z-score)", "setting": "[1]", "value": -0.207}, {"measurement": "glycan array binding signal (z-score)", "setting": "[2]", "value": -0.046}, {"measurement": "glycan array binding signal (z-score)", "setting": "[3]", "value": 0.164}, {"measurement": "glycan array binding signal (z-score)", "setting": "[4]", "value": 1.03}, {"measurement": "glycan array binding signal (z-score)", "setting": "[5]", "value": -0.457}, {"measurement": "glycan array binding signal (z-score)", "setting": "[6]", "value": 0.01}, {"measurement": "glycan array binding signal (z-score)", "setting": "[7]", "value": 0.151}, {"measurement": "glycan array binding signal (z-score)", "setting": "[8]", "value": -0.142}, {"measurement": "glycan array binding signal (z-score)", "setting": "[9]", "value": 1.22}, {"measurement": "glycan array binding signal (z-score)", "setting": "[10]", "value": 0.096}, {"measurement": "glycan array binding signal (z-score)", "setting": "[11]", "value": -0.151}, {"measurement": "glycan array binding signal (z-score)", "setting": "[12]", "value": -0.267}, {"measurement": "glycan array binding signal (z-score)", "setting": "[13]", "value": -0.365}, {"measurement": "glycan array binding signal (z-score)", "setting": "[14]", "value": 1.03}, {"measurement": "glycan array binding signal (z-score)", "setting": "[15]", "value": 1.71}, {"measurement": "glycan array binding signal (z-score)", "setting": "[16]", "value": -0.326}, {"measurement": "glycan array binding signal (z-score)", "setting": "[17]", "value": 2.05}]}]}
